This is a sample that favours compounds with a hit; in the whole collection about 19% have one here.
DT40 TDP1 no CPT: qHTS for Inhibitors of human tyrosyl-DNA phosphodiesterase 1 (TDP1): qHTS in cells in absence of CPT | AID 686978, 2013 | 15% of 420,000 active | Potency, µM (doses to about 46.2 µM), for the others: top-dose activity change, negative = growth inhibition, actives largely listed as inhibitors | DT40 Tdp1-/- hTDP1 cells, no CPT, ATP luminescence, 48 h; also: potency is read from the fitted curve at half-maximal effect; nearly all actives have a fitted effect of over 55% in size
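Chicken DT40 Tdp1-/- cells complemented with human TDP1, screened without camptothecin (DMSO vehicle only), 400 cells/well. Compounds pin-transferred, cells incubated at 37 °C for at least 48 hr. Growth read as ATP-dependent luminescence (CellTiter-Glo, 30 min at RT).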
HT1080-NT tox: qHTS for induction of synthetic lethality in tumor cells producing 2HG: qHTS for the HT-1080-NT fibrosarcoma cell line | Potency, µM (doses to about 46.1 µM), for inactives: top-dose activity, negative = less viability, actives largely listed as cytotoxic | HT-1080-NT fibrosarcoma viability, CellTiter-Glo ATP luminescence, 48 h | 1.6% of 360,000 active;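 also: NT is the 2HG producing partner of a matched IDH1 knockdown line; potency is read from the fitted curve at half-maximal effect; 0% = DMSO-treated cells and -100% = media-only wells without cells; nearly all actives have a fitted effect of over 55% in size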
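Viability of the 2HG-overproducing fibrosarcoma line after 48 hours of compound exposure at 37 degrees C was determined by luminescence with CellTiter-Glo, and concentration-effect curves were then fitted and categorized.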
IL-1B inflam inh: qHTS for Inhibitors of Inflammasome Signaling: IL-1-beta AlphaLISA Primary Screen | THP-1 LPS/ATP IL-1B secretion, AlphaLISA, 16 h; active compounds read low | activity change, % at 57.5 µM | 4.7% of 360,000 active; in the data active = activity change below about -50%; inconclusive = mostly about -30% to -49%
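THP-1 cells pretreated 1 hr with compounds (up to 57.5 uM final), then stimulated with LPS (250 ng/mL final) plus ATP (1.25 mM final); secreted IL-1B measured by AlphaLISA after 16 hr, decreased signal indicating inhibition.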
HT1080 IDH1KD tx: qHTS for induction of synthetic lethality in tumor cells producing 2HG: qHTS for the HT-1080-IDH1KD cell line. Potency, µM (highest dose often 46.1 µM), without a hit: top-dose activity, negative = toxicity, actives largely listed as cytotoxic. 2% of 360,000 active. HT-1080 IDH1 knockdown viability, ATP luminescence, 48 h;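 also: potency is read from the fitted curve at half-maximal effect; 0% = DMSO wells and -100% = cell-free medium wells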
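Luminescent ATP read-out (CellTiter-Glo, 10 min at room temperature) after 48 h compound exposure at 37 °C gave viability of IDH1-knockdown HT-1080 cells. Activity was normalised to DMSO and cell-free wells, then fitted as concentration-response curves.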
ELG1 repair inh: qHTS screen for small molecules that inhibit ELG1-dependent DNA repair in human embryonic kidney (HEK293T) cells expressing luciferase-tagged ELG1 | Potency, µM (doses to about 46.1 µM), for the others: at the top dose activity change, negative = inhibition, most hits filed as inhibitors | 2.3% of 330,000 active | AID 504467, 2011 | HEK293T ELG1-luciferase reporter, luminescence, 16 h; DNA damage induced by 5-fluorouridine; also: potency is read from the fitted curve at half-maximal effect; nearly all actives have a fitted effect of over 55% in size
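Luminescence from the luciferase reporter, measured 30 min after ONE-Glo reagent at room temperature, was the read-out. Beforehand, 2,000 cells per well were exposed for 16 hr at 37 °C to 5-fluorouridine together with compound or vehicle.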
DT40 TDP1 CPT: qHTS for Inhibitors of human tyrosyl-DNA phosphodiesterase 1 (TDP1): qHTS in cells in presence of CPT; 12% of 420,000 active; Potency, µM (highest dose often 46.2 µM), for inactives: top-dose activity change, negative = growth inhibition, most hits filed as inhibitors; chicken DT40 Tdp1-/-;hTDP1 cells + 20 nM CPT, ATP luminescence, 48 h; also: potency is read from the fitted curve at half-maximal effect; nearly all actives have a fitted effect of over 55% in size
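Chicken DT40 Tdp1-/- cells stably complemented with human TDP1 were seeded at 400 cells/well in medium containing 20 nM camptothecin, exposed to pin-transferred compounds, and grown at 37 °C for at least 48 hr. Viability was read as ATP luminescence.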
Active calls of the source: *; ? = inconclusive; / = no result given; [ ] = dose if it differs, or a comment. Unless noted, calls follow the shape of the dose curve; as a rule, active = well fitted curve in the direction sought with a large enough effect; inconclusive = small, poorly fitted or top-dose-only effect, or another doubt; inactive = no such curve, though single readings can be large; an effect the other way counts as inactive or inconclusive. Unless noted, % is scaled to controls: 0 for no effect and ±100 for the full control effect.

SMILES	DT40 TDP1 no CPT	HT1080-NT tox	IL-1B inflam inh	HT1080 IDH1KD tx	ELG1 repair inh	DT40 TDP1 CPT
CCOC(=O)C1CCN(C(=O)CSc2nccc(C)n2)CC1	12%	17%	2	8%	1%	40%
O=C(Cc1ccc(NC(=O)C2CCN(C(=O)C3CCC3)CC2)cc1)Nc1ccc(C(=O)N2CCOCC2)cc1	-5%	8%	?	6%	/	8%
CCc1nc2ccc(C(=O)NCc3ccc4c(c3)OCO4)cn2c1N(CC)CCN(C)C	-1%	8%	-22	2%	/	0%
Cc1cccc2nc(-c3ccco3)c(Nc3ccc4c(c3)OCCO4)n12	?	26%	-12	-4%	12%	?
N[C@H](CCC(=O)N[C@H](CSN=O)C(=O)NCC(=O)O)C(=O)O	-14%	/	/	/	/	0%
Cc1ccc([C@H]2C[C@@H](n3cc(COC(=O)c4ccccc4)nn3)[C@H](O)CN2C(=O)C2CCCCC2)cc1	21µM*	-12%	-24	-6%	/	?
O=C(NCC1CCN(Cc2ccccc2F)CC1)Nc1ccccc1F	0%	-5%	0	0%	12%	-14%
COc1ccc(/C=C/C(=O)NCC(=O)N2CCC(N(C)CCN3CCOCC3)CC2)cc1OC	20%	3%	-5	3%	9%	12%
Cn1c(=O)c(=O)n(C)c2cc(N3CCOCC3)c(NS(=O)(=O)c3ccc(Br)cc3)cc21	-9%	-1%	-69*	-1%	1%	-30%
O=C(CSc1nnc(SCc2ccccc2)s1)N/N=C/C=C/c1ccccc1[N+](=O)[O-]	16µM*	9%	-2	16%	4%	?
N#CCCN(Cc1ccccc1)C(c1ccnc2ccccc12)c1nnnn1-c1ccc2c(c1)OCCO2 (stereo not given)	-88%	-2%	37	2%	/	?
O=C(CNc1cccc2ccccc12)N/N=C/c1ccc([N+](=O)[O-])o1	4.1µM*	?	-25	?	?	6.5µM*
CCOc1ccc(-c2c(=O)n(OCc3ccccc3Br)c3ccccc3[n+]2[O-])c(OCC)c1	23µM*	-1%	6	1%	?	?
CN1C(=O)N(CC(=O)Nc2sccc2C(N)=O)C(=O)C12CCCCC2	-15%	-3%	5	-2%	9%	-10%
Cc1csc(N/N=C/c2ccccn2)n1	0.46µM*	?	-100*	?	?	0.58µM*
N#Cc1nc(COc2ccccc2)oc1N1CCC(Cc2ccccc2)CC1	?	-4%	-55*	0%	-14%	?
O=C(O)/C=C/c1ccc(S(=O)(=O)N2CCN(CCN3C(=O)C4C5C=CC(C5)C4C3=O)CC2)cc1 (stereo not given)	-8%	3%	-15	2%	3%	-1%
CCn1cc(C(=O)N(C)c2ccc(OC)cc2OC)c2cc(OC)c(OC)cc2c1=O	-24%	12%	-2	7%	15µM*	-11%
CCCCC[C@@H](C)N1C[C@H](COCc2ccccc2)Oc2cc(N3CC[C@@H](N(C)C)C3)ccc2S1(=O)=O	21µM*	12µM*	-92*	10µM*	/	23µM*
O=C(/C=C\N1CCOCC1)c1ccc(Br)cc1	4%	-3%	-8	-3%	?	8%
COc1ccc(CCN2C(=S)N(C)C(=O)C2CC(=O)Nc2ccc(OC)cc2)cc1 (stereo not given)	?	-17%	-4	?	?	12µM*

From PubChem
